From PubChem BioAssay (NCI)
Compounds without any hit were thinned out: in the full panel of roughly 79,000, 15% have a hit. A number with no mark means an inactive call. Calls of active or inactive are those of the source. Cut-off read from the data, not from the text of the source: active = growth inhibition above about 70%; inactive = the rest.

What was measured:
[1] = NCI Yeast Anticancer Drug Screen. Data for the rad50 strain (AID 155);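 note: 0% = growth of vehicle-only cultures of the same strain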; conditions: S. cerevisiae rad50 strain growth inhibition, active compounds read high
Outline: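 Compounds were tested on a yeast strain with an engineered DNA damage repair alteration; the reported value is growth inhibition normalised to vehicle treatment.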

[2] = NCI Yeast Anticancer Drug Screen. Data for the mec2-1 strain (AID 157); conditions: S. cerevisiae mec2-1 strain, active compounds read high
Outline: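 mec2-1 yeast strain, carrying an alteration in DNA damage repair or cell cycle control, was exposed to compounds; growth inhibition was measured relative to vehicle-treated controls.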

[3] = NCI Yeast Anticancer Drug Screen. Data for the sgs1 mgt1 strain (AID 161);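 note: 0% = growth of cultures given vehicle only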; conditions: S. cerevisiae sgs1 mgt1 strain, active compounds read high
Outline: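 Percent growth inhibition was derived by comparing compound-exposed mutant yeast with vehicle-exposed cultures. The strain carries alterations in DNA damage repair.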

[4] = NCI Yeast Anticancer Drug Screen. Data for the cln2 rad14 strain (AID 165);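 note: 0% = growth equal to vehicle treated cultures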; conditions: S. cerevisiae cln2 rad14 strain, active compounds read high
Outline: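 Yeast carrying cln2 and rad14 alterations (cell cycle control and DNA damage repair) were exposed to compounds. Growth inhibition was measured against vehicle-treated controls.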

[5] = NCI Yeast Anticancer Drug Screen. Data for the bub3 strain (AID 167); conditions: S. cerevisiae bub3 mutant strain, active compounds read high
Outline: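 Growth of a checkpoint-deficient yeast mutant is measured after compound exposure. Values represent inhibition relative to vehicle.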

[6] = NCI Yeast Anticancer Drug Screen. Data for the mlh1 rad18 strain (AID 175); conditions: S. cerevisiae mlh1 rad18 strain growth inhibition, active compounds read high
Outline: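 Growth inhibition of the yeast strain was measured after compound exposure and expressed relative to vehicle-treated controls. The strain carries defined defects in DNA damage repair.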

[7] = at 5.0 µM (retest, dose inferred, filed as 0.5)
[8] = at 50.0 µM (retest, dose inferred, filed as 5.0)

Structure (SMILES)	growth inhibition [1, 7]	growth inhibition [1, 8]	growth inhibition ([1]; at 50.0 µM)	growth inhibition [2, 7]	growth inhibition [2, 8]	growth inhibition ([2]; at 50.0 µM)	growth inhibition [3, 7]	growth inhibition [3, 8]	growth inhibition ([3]; at 50.0 µM)	growth inhibition [4, 7]	growth inhibition [4, 8]	growth inhibition ([4]; at 50.0 µM)	growth inhibition [5, 7]	growth inhibition [5, 8]	growth inhibition ([5]; at 50.0 µM)	growth inhibition [6, 7]	growth inhibition [6, 8]	growth inhibition ([6]; at 50.0 µM)
CC(C)c1ccc(O)c(Cc2cc(C(C)C)ccc2O)c1	42%	98% (active)	98.2% (active)	23%	98% (active)	98.3% (active)	20%	99% (active)	96.7% (active)	20%	98% (active)	97.1% (active)	20%	99% (active)	98.6% (active)	64%	98% (active)	97.5% (active)
CC(Cc1ccccc1)N1C(=O)C=CC1=O (stereo not given)	45%	98% (active)	91.8% (active)	92% (active)	99% (active)	93.5% (active)	20%	50%	93.8% (active)	77% (active)	98% (active)	91.5% (active)	76% (active)	99% (active)	92.2% (active)	47%	98% (active)	91.8% (active)
Oc1ccc(SCc2cc(O)ccc2O)cc1	9%	93% (active)	86% (active)	8%	73% (active)	91.2% (active)	-17%	48%	84.5% (active)	-13%	69%	66%	-26%	73% (active)	86.7% (active)	10%	86% (active)	82.1% (active)
CC(C)N=C(NC(C)C)SCCCCCCSC(=NC(C)C)NC(C)C	2%	-2%	12.3%	-1%	1%	-17.2%	-7%	1%	2.4%	-6%	-1%	76.2% (active)	3%	-2%	-16.2%	-1%	-5%	6.9%
O=Cc1cc([N+](=O)[O-])ccc1O	95% (active)	99% (active)	93.8% (active)	98% (active)	99% (active)	96.7% (active)	86% (active)	99% (active)	98.5% (active)	96% (active)	99% (active)	74.2% (active)	97% (active)	99% (active)	94.8% (active)	98% (active)	99% (active)	97% (active)
C/C=C/C/C=C/CCC(=O)C1OC1C(N)=O (stereo not given)	98% (active)	99% (active)	92.3% (active)	99% (active)	99% (active)	93.3% (active)	99% (active)	99% (active)	93.3% (active)	98% (active)	99% (active)	91.4% (active)	99% (active)	98% (active)	91.8% (active)	99% (active)	99% (active)	91.8% (active)
Cc1ccccc1NC(=O)CSC(N)=O	2%	26%	82.1% (active)	-1%	34%	60.4%	1%	36%	91.8% (active)	5%	6%	55%	1%	66%	87.3% (active)	0%	29%	83% (active)
O=C1C(Br)=C(Br)C(=O)c2ccccc21	100% (active)	95% (active)	92.5% (active)	100% (active)	96% (active)	94.2% (active)	100% (active)	95% (active)	94.5% (active)	100% (active)	95% (active)	90.9% (active)	100% (active)	98% (active)	96.7% (active)	99% (active)	91% (active)	89.9% (active)
O=C(C[n+]1ccccc1)N=N/C(C(=O)Nc1c(Cl)c(O)c2ccccc2c1O)=C1/C(=O)Oc2cc(O)ccc2C1=O	15%	98% (active)	97.3% (active)	23%	98% (active)	95.8% (active)	19%	98% (active)	93% (active)	-15%	96% (active)	68.5%	24%	98% (active)	90.8% (active)	27%	97% (active)	94.6% (active)
S=C(C(=S)N1CCOCC1)N1CCOCC1	14%	16%	0.05%	12%	16%	26.1%	19%	27%	12.8%	15%	12%	-16.8%	22%	23%	11.8%	16%	16%	7.95%
COC(O)C(=O)c1ccc2c(c1)CC1(C2)Cc2cc3c(cc2C1=O)CCC3 (stereo not given)	28%	99% (active)	20.2%	40%	99% (active)	23.9%	33%	98% (active)	52.1%	23%	99% (active)	57.4%	35%	99% (active)	31.6%	41%	99% (active)	45.9%
Cc1cc(C)c(O)c(C(C)(C)C)c1	-1%	3%	92.3% (active)	1%	1%	59.7%	1%	0%	74.7% (active)	2%	8%	64.6%	3%	-10%	66.8%	2%	4%	89.7% (active)
C=C(CSCCCCCCCCCCCC)C(=O)O	98% (active)	97% (active)	98.5% (active)	99% (active)	98% (active)	98.9% (active)	98% (active)	97% (active)	98.5% (active)	98% (active)	96% (active)	94.3% (active)	98% (active)	96% (active)	99.3% (active)	99% (active)	97% (active)	96.7% (active)
Cc1ccccc1NC(=O)C(=O)C(C#N)c1c(Cl)cccc1Cl (stereo not given)	-13%	15%	-15.6%	6%	11%	17.1%	-2%	2%	25.6%	0%	10%	-12.1%	-3%	25%	14.7%	2%	3%	25.9%
S=C(SSSSC(=S)N1CCCCC1)N1CCCCC1	45%	92% (active)	66.8%	39%	95% (active)	19.9%	39%	96% (active)	43.1%	39%	94% (active)	9.35%	40%	95% (active)	73.5% (active)	57%	93% (active)	81% (active)
Cc1cccc(/C=N/Nc2cc(C)nc3ccccc23)n1	1%	2%	92.7% (active)	-3%	-3%	37.8%	-2%	35%	53.6%	5%	40%	53.8%	2%	7%	19.7%	-1%	34%	46.4%
CC(C)(C)C(NO)C(O)N1CCCCC1 (stereo not given)	-155%	-141%	20.2%	-53%	-52%	6.25%	-59%	-63%	17.1%	-63%	-57%	50%	-69%	-73%	-4%	-118%	-105%	12.4%
CC1OC(OP(=O)(OCc2ccccc2)OCc2ccccc2)C(OC(=O)c2ccccc2)C(OC(=O)c2ccccc2)C1I (stereo not given)	50%	93% (active)	86.1% (active)	33%	95% (active)	90.6% (active)	37%	96% (active)	90.1% (active)	29%	95% (active)	88.5% (active)	30%	77% (active)	88.9% (active)	55%	93% (active)	85% (active)
O=C1OC(c2ccccc2)N/C1=C\c1ccc2c(c1)OCO2 (stereo not given)	34%	53%	-45.7%	17%	20%	-53.1%	22%	24%	-8.55%	11%	21%	3.55%	22%	19%	-14.7%	18%	26%	-6.95%
CNCCCNc1c2cc(OC)ccc2nc2cccc([N+](=O)[O-])c12	9%	96% (active)	82.8% (active)	-10%	97% (active)	88.2% (active)	49%	94% (active)	78.3% (active)	41%	98% (active)	85.3% (active)	-31%	52%	55.5%	41%	97% (active)	78.6% (active)
